The text below walks through data of PubChem BioAssay (NCI).

A short description of assay [1]: NCI Yeast Anticancer Drug Screen. Data for the rad50 strain (AID 155).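 Further: 0% = growth of vehicle-only cultures of the same strain.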 The conditions noted are these: S. cerevisiae rad50 strain growth inhibition; at 50.0 µM; hits give high values. The method, boiled down: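 Vehicle-treated cultures provide the reference for the growth inhibition reported for compound-exposed, repair-deficient yeast.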
The nature of assay [2]: NCI Yeast Anticancer Drug Screen. Data for the mec2-1 strain (AID 157). Conditions: S. cerevisiae mec2-1 strain, at 50.0 µM, hits give high values. The method, boiled down:
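Mutant yeast (mec2-1) grown with compound; growth inhibition relative to vehicle control reported.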

Assay [3] is described as follows: NCI Yeast Anticancer Drug Screen. Data for the sgs1 mgt1 strain (AID 161).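 Further: 0% = growth of cultures given vehicle only.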 Conditions: S. cerevisiae sgs1 mgt1 strain, at 50.0 µM, hits give high values. The method, boiled down:
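Yeast cells carrying a defined DNA-repair defect were exposed to test compounds. Growth inhibition was measured relative to vehicle-treated controls.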

A short description of assay [4]: NCI Yeast Anticancer Drug Screen. Data for the cln2 rad14 strain (AID 165).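 Further: 0% = growth equal to vehicle treated cultures.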 The conditions noted are these: S. cerevisiae cln2 rad14 strain, at 50.0 µM, hits give high values. The method, boiled down: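 Readout is yeast growth inhibition versus vehicle-treated controls, using a strain with cln2 and rad14 alterations exposed to compound.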
Assay [5] is described as follows: NCI Yeast Anticancer Drug Screen. Data for the bub3 strain (AID 167). Conditions: S. cerevisiae bub3 mutant strain, at 50.0 µM, hits give high values. Summed up:
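Mutant yeast screening strain plus compound; vehicle-treated cultures serve as the 0% inhibition reference.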

Assay [6] is described as follows: NCI Yeast Anticancer Drug Screen. Data for the mlh1 rad18 strain (AID 175). The conditions noted are these: S. cerevisiae mlh1 rad18 strain growth inhibition; at 50.0 µM; hits give high values. The method, boiled down:
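Genetically defined yeast (DNA repair-deficient) exposed to compounds; growth inhibition determined relative to vehicle.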

About 79,000 compounds went through this panel and 15% of them were active in at least one assay; those are over-represented in the sample as a whole. Values without a mark were called inactive. The source made the active and inactive calls. No stated cut-off is given here; in the data, active means growth inhibition above about 70%; inactive means the rest.

`CCOC(=O)CNC(=O)CNC(=O)CNS(=O)(=O)c1ccc(C)cc1`: the growth inhibition in assay [1] is -22.1%; in assay [2], 15.2%; in assay [3], 3.1%; in assay [4], -28.5%; in assay [5], 10.9%; in assay [6] it was -45.8%.

In the case of `Cc1ccc(S(=O)(=O)N2CCCSCCN(S(=O)(=O)c3ccc(C)cc3)CCCSCC2)cc1`, the growth inhibition was -0.25% in assay [1]; -32.5% in assay [2]; -30.2% in assay [3]; -9.4% in assay [4]; -28.6% in assay [5]; -24.4% in assay [6].

On to `CC(=O)Nc1ccc(NC(=O)Nc2cccc(C(C)=O)c2)cc1`, for which the growth inhibition in assay [1] was 7.3%; in assay [2] it was 27.2%; in assay [3], 9.35%; in assay [4], 0.3%; in assay [5], 22.6%; in assay [6], 28.6%.

Turning to `C[N+]1(Cc2ccccc2)CCC(=O)CC1`, the growth inhibition in assay [1] was 4.05%; in assay [2] it was -12.9%; in assay [3], -7.1%; in assay [4], -13.1%; in assay [5], 10.9%; in assay [6] it was -13.8%.

In the case of `CCCCS(=N)(=O)CC[C@H](N)C(=O)O` (stereo partly specified), the growth inhibition in assay [1] is 2.3%; in assay [2], -22.6%; in assay [3], -25.1%; in assay [4] it was -1.4%; in assay [5] it was -47%; in assay [6], -9.85%.

Take `CC1OC(OCC2COC(O)(Oc3c(-c4ccc(O)c(O)c4)oc4cc(O)cc(O)c4c3=O)C(O)C2O)C(O)C(O)C1O` (stereo unspecified): the growth inhibition in assay [1] is 20.1%; in assay [2], -29.4%; in assay [3] it was -15.8%; in assay [4], 0.6%; in assay [5], 8.05%; in assay [6] it was 13.9%.

Regarding `CC(=O)Nc1c(C)cccc1[N+](=O)[O-]`, the growth inhibition in assay [1] is 5.35%; in assay [2], -14.2%; in assay [3], 0%; in assay [4], -17.6%; in assay [5], 2.8%; in assay [6] it was 3.65%.

As to `C=CCCC(=O)OC(C)(C)C`, the growth inhibition is 16.8% in assay [1]; -15.4% in assay [2]; 21.4% in assay [3]; 7.2% in assay [4]; 6.1% in assay [5]; 1.95% in assay [6].

Regarding `CN=S(=O)(OCCCCOS(=O)(=NC)c1ccc(C)cc1)c1ccc(C)cc1` (stereo unspecified), the growth inhibition in assay [1] was 10.6%; in assay [2] it was -14.4%; in assay [3] it was -26.4%; in assay [4], -22.8%; in assay [5], -23.4%; in assay [6] it was -71.5%.

For `Fc1cccc2cccnc12`, the growth inhibition in assay [1] was 0.05%; in assay [2], -4.45%; in assay [3] it was 11.2%; in assay [4], 5.65%; in assay [5], 12.7%; in assay [6] it was 7.4%.

For the compound `O=C1c2ccccc2C(=O)C2C1C(c1ccccc1)N(c1ccccc1)C2c1ccccc1` (stereo unspecified), the growth inhibition was -16.4% in assay [1]; -1.55% in assay [2]; -7.1% in assay [3]; 5.75% in assay [4]; 2.65% in assay [5]; -3.1% in assay [6].

On to `C=CCCCCCCCCC(=O)NCc1ccncc1`, for which the growth inhibition is 56.2% in assay [1]; 29.2% in assay [2]; 59.5% in assay [3]; 50.4% in assay [4]; 41.7% in assay [5]; 86.7% (active) in assay [6].

In the case of `CCO/C([O-])=C(\C=N\S(=O)(=O)c1ccc(C)cc1)[n+]1ccccc1`, the growth inhibition in assay [1] is 8.8%; in assay [2] it was 13.8%; in assay [3], 5.1%; in assay [4], -20.2%; in assay [5] it was -3.85%; in assay [6], 2.65%.

Take `COc1ccccc1Oc1ccccc1`: the growth inhibition in assay [1] was -20.7%; in assay [2], -61.3%; in assay [3], -8.6%; in assay [4], 13.6%; in assay [5], -34%; in assay [6], 20.8%.

For `CC(=O)OC1CCC2(C)C(CCC34OC23CCC2(C)C(C(C)CCCC(C)C)CCC24C)C1(C)C` (stereo unspecified), the growth inhibition in assay [1] is 45.4%; in assay [2], 16.4%; in assay [3], 39.5%; in assay [4], 1%; in assay [5], -1%; in assay [6], 28.4%.

Regarding `O=C(NN1C(=O)C(Cl)C1c1ccccc1O)c1ccccc1O` (stereo unspecified), the growth inhibition in assay [1] is -5.85%; in assay [2] it was -26.5%; in assay [3], -15.6%; in assay [4], -15.1%; in assay [5], -16.6%; in assay [6] it was -29.4%.

In the case of `O=c1ccc2c(-c3ccccc3S(=O)(=O)O)c3ccc(O)c(O)c3oc-2c1O`, the growth inhibition in assay [1] was 3.45%; in assay [2], 13.3%; in assay [3], -4.4%; in assay [4], 11%; in assay [5] it was 15.6%; in assay [6] it was 4.4%.

For the compound `O=c1c(Cc2ccccc2)c(O)cc2n1CCC2`, the growth inhibition was -14.5% in assay [1]; -14.4% in assay [2]; -10.7% in assay [3]; 8.75% in assay [4]; -5.25% in assay [5]; -10.9% in assay [6].

In the case of `Cn1c(=O)c2c(nc(N)n2C)n(C)c1=O`, the growth inhibition is -16.8% in assay [1]; -8.35% in assay [2]; 5.8% in assay [3]; -30.2% in assay [4]; -33.6% in assay [5]; -20.4% in assay [6].

Take `O=CNC(Cc1cnc[nH]1)C(=O)O` (stereo unspecified): the growth inhibition was -14.4% in assay [1]; -16.9% in assay [2]; -48.1% in assay [3]; -68.2% in assay [4]; -25.5% in assay [5]; -30.2% in assay [6].

Consider `CCNC(=S)OC1CCC2(C)C(=CCC3C2CCC2(C)C(C(C)CCC(CC)C(C)C)CCC32)C1` (stereo unspecified), for which the growth inhibition in assay [1] was -1.7%; in assay [2], 6.6%; in assay [3], -11.6%; in assay [4], -24.4%; in assay [5], -1.55%; in assay [6] it was -23.8%.
